# From PubChem BioAssay
# TMEM16A act: activates or potentiates the mouse TMEM16A chloride channel; Q8BHY3; HEK293 TMEM16A/YFP-H148Q/I152L, iodide quench fluorescence; active compounds read low; B-score at 10 µM; 0.3% of 340,000 active; AID 623877;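 active means fluorescence-ratio B-score plate-corrected deviation score at least 3 library SD below zero, with starting fluorescence score within 5 deviations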;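 further: channel opened by trigger with iodide after compound preincubation; score built on the fluorescence ratio of max minus min over baseline; more negative score means more quench and so TMEM16A activation or potentiation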
# Target sequence (Q8BHY3 whole entry, looked up): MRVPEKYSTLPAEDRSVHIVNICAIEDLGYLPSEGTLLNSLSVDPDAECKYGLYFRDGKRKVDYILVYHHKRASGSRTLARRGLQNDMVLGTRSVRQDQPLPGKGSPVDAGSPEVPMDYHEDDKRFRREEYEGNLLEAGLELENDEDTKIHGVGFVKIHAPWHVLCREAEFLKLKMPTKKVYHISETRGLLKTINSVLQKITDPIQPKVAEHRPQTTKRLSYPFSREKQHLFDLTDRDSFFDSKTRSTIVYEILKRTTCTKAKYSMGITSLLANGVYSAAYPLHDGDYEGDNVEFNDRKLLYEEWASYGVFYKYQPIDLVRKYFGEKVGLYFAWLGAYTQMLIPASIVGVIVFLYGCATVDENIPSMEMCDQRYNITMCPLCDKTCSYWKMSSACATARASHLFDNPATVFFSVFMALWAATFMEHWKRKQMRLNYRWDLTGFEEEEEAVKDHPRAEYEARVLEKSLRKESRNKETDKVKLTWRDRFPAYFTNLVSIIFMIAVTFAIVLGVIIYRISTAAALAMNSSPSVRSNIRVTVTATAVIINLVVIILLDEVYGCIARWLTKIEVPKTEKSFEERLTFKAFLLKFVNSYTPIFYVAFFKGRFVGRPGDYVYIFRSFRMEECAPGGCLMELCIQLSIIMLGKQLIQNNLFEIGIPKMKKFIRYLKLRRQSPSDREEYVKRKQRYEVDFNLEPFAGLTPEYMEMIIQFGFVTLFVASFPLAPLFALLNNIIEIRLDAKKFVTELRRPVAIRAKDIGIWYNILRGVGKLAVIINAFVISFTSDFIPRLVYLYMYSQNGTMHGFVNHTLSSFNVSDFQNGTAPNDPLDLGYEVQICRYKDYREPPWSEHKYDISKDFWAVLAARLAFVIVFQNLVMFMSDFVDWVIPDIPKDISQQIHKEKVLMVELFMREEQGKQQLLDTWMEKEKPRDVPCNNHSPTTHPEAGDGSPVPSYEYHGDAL
# KLF5 inh: kruppel-like factor 5 inhibition. inhibition, % at 5 µM. DLD-1 KLF5 promoter-luciferase reporter, luminescence. 0.23% of 290,000 active;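 active means inhibition above a per-plate limit of that plate's mean compound inhibition plus 3 SD, cut at about 60% in these data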;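 further: 0% = DMSO wells and 100% = LY294002 at 200 µM; higher means less KLF5 promoter-driven luciferase light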
# 697 NFkB inh: lowers PMA/ionomycin-induced NF-kB signal in 697 B cells | 697 B-cell NF-kB luciferase reporter, 16 h | inhibition, % at 4 µM | 0.33% of 330,000 active | AID 435022; in the data active means inhibition above about 35%
# aSyn UTR inh: 5' untranslated region of α-synuclein, MLPCN primary screen. alpha-synuclein 5'UTR reporter, inhibitor activity. 0.82% of 300,000 active. inhibition, % (tested at 7.5 µM); in the data active means inhibition above about 60%;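 further: H4 neuroglioblastoma cells stably carrying SNCA 5'UTR luciferase fusion; 0% = DMSO wells and 100% = positive control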
# Jurkat NFkB inh: lowers PMA/ionomycin-induced NF-kB signal in Jurkat cells. inhibition, % at 4 µM. 0.53% of 330,000 active. PMA/ionomycin-induced NF-kB luciferase reporter, luminescence. AID 435003; in the data active means inhibition above about 50%
# ANO1 block: inhibitors of mouse TMEM16A calcium-activated chloride channel | HEK293 TMEM16A/YFP iodide influx fluorescence, ionomycin | Q8BHY3 | 1.2% of 310,000 active | normalized B-score (activity score, 25-100; higher = stronger inhibition) at 10 µM;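 active means ratio plate-corrected score three or more library SD toward inhibition, starting fluorescence score within five deviations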;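 further: score derived from kinetic fluorescence span divided by baseline fluorescence per well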
# Jurkat NFkB conf: lowers PMA/ionomycin-induced NF-kB signal in Jurkat cells; shares compounds with Jurkat NFkB inh; Jurkat NF-kB luciferase, 16 h; inhibition, % at 4 µM; 27% of 2,700 active; AID 435020;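 active means inhibition reaching about 45% at 4 µM in either replicate, limit read from the data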;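 further: plate controls were PMA/ionomycin stimulated DMSO wells for no effect and unstimulated DMSO wells for full effect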
# An asterisk follows results filed as active; i = inactive; . = no result given. In the library only some 2.5% were active in any assay of this set; here they are far more common.
SMILES,TMEM16A act,KLF5 inh,697 NFkB inh,aSyn UTR inh,Jurkat NFkB inh,ANO1 block,Jurkat NFkB conf
Cc1nc2ccccc2c(=O)n1NC(=O)c1ccccc1Br,i,-49.3,6.2,-8.1,-3.8,i,.
Cn1nc(-c2ccccn2)nc2c(=O)n(C)c(=O)nc1-2,i,105.1*,-61.2,93.6*,56.5*,i,94.8*
CCOC(=O)C1(CCOc2ccccc2)CCN(Cc2cccc(OC)c2OC)CC1,i,-7.6,-5.7,-18.3,5.8,i,.
COc1ccc(C(C(=O)NC2CCCC2)N(CCO)C(=O)Cn2nnc(-c3ccc(C)o3)n2)cc1OC (configuration not stated),i,1.9,5.6,-17.9,11.6,i,.
NC(=O)c1ccccc1OCC(=O)N1CCc2ccccc2C1,i,-14.0,16.1,1.8,-2.3,i,.
O=C(COCC(=O)Nc1cccc(C(F)(F)F)c1)Nc1cccc(C(F)(F)F)c1,i,-5.6,-2.8,-10.9,3.8,i,.
Cc1ccc(Nc2nc(N)nc(CCl)n2)c(C)c1,i,-15.2,-151.7,-44.7,90.4*,i,4.2
COc1ccc(NC(=O)Cc2ccc(C)cc2)c([N+](=O)[O-])c1,i,-2.3,.,1.8,.,i,.
COc1ccccc1N1CCN(C(=O)C2=CC=CN3CCS(=O)(=O)N=C23)CC1,i,.,15.4,.,-4.5,.,.
CCOC(=O)/C(C#N)=C(C)/C=C1\Sc2ccccc2N1CC,i,-1.8,-87.0,-105.5,-58.2,i,.
N#Cc1c(N)[nH]c2ccc(Sc3ccccc3)cc12,i,.,.,.,.,.,.
CC1(C)C(/C=C/C=C/C=C/C=C2\N(CCCCS(=O)(=O)O)c3ccc4ccccc4c3C2(C)C)=[N+](CCCCS(=O)(=O)[O-])c2ccc3ccccc3c21,i,.,15.7,.,18.0,i,.
COc1cc(NC(=O)N2CCNC2=O)cc(C(=O)Nc2cccc(C(F)(F)F)c2)c1,i,.,-7.9,67.6*,67.0*,i,51.1*
COc1ccc(C)cc1NC(=O)CSc1ccc(-c2sc(C)nc2C)nn1,i,-4.3,-33.1,14.7,51.2*,i,9.5
Cc1ccc(S(=O)(=O)/N=C2\C=C(Nc3cccc(C(=O)O)c3)C(=O)c3ccccc32)c(C)c1,i,-7.6,-42.2,38.2,-12.7,i,.
O=C(COc1ccc(C(=O)NCCN2CCOCC2)cc1)Nc1cccc(C(F)(F)F)c1,i,.,-12.6,-5.3,5.7,i,.
COc1ccc(C2=NOC(C(=O)NCc3ccccc3)C2)cc1 (configuration not stated),i,34.6,-92.2,-16.5,63.7*,i,13.7
COc1ccc2c(c1OC)C(=O)N1c3ccccc3C(=O)N(c3ccccc3)C21 (configuration not stated),i,-4.5,27.8,33.8,53.6*,i,5.6
O=C(O)Cn1ncc2ccccc2c1=O,i,-10.7,-1.7,11.2,-10.8,i,.
Cc1cc(C(=O)Nc2ccc(Cl)cc2)n(-c2ccccc2)n1,i,-37.5,-15.3,-29.3,-17.9,i,.
CCC(C(=O)Nc1ccc(C(=O)Nc2ccccc2C(=O)O)cc1)c1ccccc1 (configuration not stated),i,-30.3,13.5,-12.5,23.6,i,.
COc1ccccc1CNC(=O)c1csc(Cc2ccc(Cl)cc2)n1,i,2.5,0.5,25.2,71.0*,i,18.1
CCCCC1(CC)SCC(=O)NC1=O (configuration not stated),i,.,.,.,.,.,.
Nc1c(C(=O)Nc2ccccc2)nnn1-c1ccc2c(c1)OCCO2,i,-17.4,-233.9,13.2,-157.3,i,-99.7
COCCN(CCOC)C(=O)CSc1ccc(S(=O)(=O)N2CCN(C)CC2)cn1,i,.,-1.3,.,7.8,.,.
SMILES,TMEM16A act,KLF5 inh,697 NFkB inh,aSyn UTR inh,Jurkat NFkB inh,ANO1 block,Jurkat NFkB conf
O=C1CC(c2cccc(Cl)c2)c2cc3c(cc2N1)CCC3 (configuration not stated),i,13.8,-59.8,49.3,56.2*,i,35.2
CCOc1ccc2c(c1)OC(c1ccc(C)cc1)(C(F)(F)F)NC2=O (configuration not stated),i,-7.4,10.4,95.8*,60.2*,i,41.2
CC1CCN(c2ccc3c(c2)S(=O)(=O)c2ccccc2C3=O)CC1,i,.,-196.1,-139.9,-211.2,i,-82.8
CC12CCC(C)(c3nc4ccccc4nc31)C2(C)C,i,-25.7,1.7,-4.2,-1.3,i,.
Cc1ccc(C(=O)NCC(=O)N(C)CC(=O)Nc2ccccc2Br)s1,i,.,2.6,.,-4.5,.,.
C=CC[n+]1c(/C=C2\C=Cc3cc(C)ccc3N2CC)ccc2ccccc21,i,6.9,32.0,67.2*,78.2*,i,27.9
CCOC(=O)C1CCCN(c2ncnc3c2cnn3-c2cccc(C)c2)C1 (configuration not stated),i,-25.2,-72.0,-20.4,-1.5,i,.
Cc1ccc(-n2c(C)cc(/C=c3/sc4nc5ccccc5n4c3=O)c2C)cc1,.,-16.4,-57.0,66.7*,55.7*,i,19.2
COc1cccc(C2CC(=O)Nc3cc4c(cc32)CCC4)c1 (configuration not stated),i,42.8,-56.2,84.2*,61.4*,i,50.5*
COc1cccc2sc(Nc3nc(-c4ccccn4)cs3)nc12,i,24.6,-132.2,51.9,97.6*,i,31.8
COC(=O)c1sc2nc3c(cc2c1N)CCCC3,i,-224.6,-97.3,-143.1,-152.7,i,-26.8
Cc1occc1C(=O)NNC(=S)Nc1ccccc1C(F)(F)F,i,-65.7,-35.2,-85.7,-29.0,i,.
CCN(C(=O)COC(=O)c1ccccc1Cc1ccccc1)C1CCS(=O)(=O)C1 (configuration not stated),i,.,3.2,3.9,-1.3,i,.
CCN(CC)Cc1ccccc1CNC(=O)c1cccc(S(=O)(=O)Nc2ccc3c(c2)OCO3)c1,i,.,-27.4,.,8.4,.,.
O=c1c2ccccc2c(C=Nc2ccccc2O)c(O)n1-c1nccs1,i,-32.6,4.5,-7.8,-3.0,i,.
O=[N+]([O-])c1ccc(Cl)c(S(=O)(=O)NCCc2ccccn2)c1,i,.,11.4,.,-165.7,.,18.6
COc1ccc(C(=O)Nc2ccccc2C(=O)N/N=C/c2ccccn2)cc1OC,i,-17.2,-66.6,30.7,55.6*,i,-21.0
COc1cccc(NC(=O)c2cnn(-c3ccccc3)c2C)c1,i,-83.6,-187.1,-91.2,-168.9,i,-82.5
O=C(CCN1C(=O)C2CCCCC2C1=O)Nc1nc2ccc(F)cc2s1 (configuration not stated),i,.,-243.1,.,-168.1,.,-47.7
O=c1[nH]c(/C=C2\C=Nc3ccccc32)c(O)n1Cc1ccccc1F,i,-11.6,-18.4,32.1,84.0*,i,9.6
